Assay outcomes deposited in PubChem BioAssay by several laboratories.
PostGolgi ctrl = growth of the yeast control strain, post-Golgi counter-screen. efflux-deficient yeast background strain, growth absorbance A615, 16 h. inhibition, % at 10 µM. hit rate 5% among 98,000. AID 738
CYP2C9 inhib = inhibitors of human CYP2C9. P11712. CYP2C9 Supersomes, luciferin-H conversion, luminescence. inhibition, % at 5 µM. hit rate 20% among 96,000. AID 777;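 active means blocking of liver enzyme CYP2C9 beyond about 50% at 5 µM, limit read from the data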
CYP2C19 inh = inhibitors of human CYP2C19 | P33261 | CYP2C19 Supersomes, luciferin-H EGE luminescence, 30 min | inhibition, % at 5 µM | hit rate 21% among 96,000;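 active means CYP2C19 inhibition above a set limit at 5 µM in the primary screen, cut at about 50% in these data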;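 further: plate controls were negative control wells for no effect and 2.5 mM tranylcypromine positive control for full effect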
Target sequence (P33261 whole entry, looked up): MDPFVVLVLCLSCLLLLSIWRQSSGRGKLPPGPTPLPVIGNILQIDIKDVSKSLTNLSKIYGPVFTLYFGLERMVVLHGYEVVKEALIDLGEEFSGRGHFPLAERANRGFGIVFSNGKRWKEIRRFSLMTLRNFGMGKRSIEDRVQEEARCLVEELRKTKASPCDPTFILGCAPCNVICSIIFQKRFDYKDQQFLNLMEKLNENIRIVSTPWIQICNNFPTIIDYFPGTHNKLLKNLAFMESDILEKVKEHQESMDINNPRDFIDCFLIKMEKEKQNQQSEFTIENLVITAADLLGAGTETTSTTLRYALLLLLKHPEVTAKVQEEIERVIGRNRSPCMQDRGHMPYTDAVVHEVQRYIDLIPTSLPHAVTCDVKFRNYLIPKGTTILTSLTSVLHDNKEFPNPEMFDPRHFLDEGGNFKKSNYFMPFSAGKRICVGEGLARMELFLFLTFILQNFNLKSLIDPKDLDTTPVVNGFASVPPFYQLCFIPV
CYP2C9 activ = CYP2C9 (human) activation; activation factor at 5 µM; P11712; AID 1024; hit rate 1.4% among 96,000; recombinant CYP2C9, luciferin-H conversion, luminescence; active compounds read high; factor 1 = untreated enzyme, 0 = blocked;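 active means activation factor of 2 or more for CYP2C9 at a 5 µM dose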;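 further: 0 = sulfaphenazole-blocked wells and 1 = vehicle-only wells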
CYP2C19 activ = increases human CYP2C19 enzyme activity; activation factor at 5 µM; P33261; AID 1025; recombinant CYP2C19, luciferin-H EGE luminescence; active compounds read high; 0 = fully inhibited enzyme, 1 = untreated enzyme; 96,000 tested, under 10 active;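 active means activation factor of at least 2 at 5 µM in the primary screen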;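 further: 0 = wells with 2.5 mM tranylcypromine and 1 = vehicle-only wells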
PostGolgi yeast = growth inhibition of a yeast mutant, post-Golgi transport screen; post-Golgi transport phenotypic cell assay; inhibition, % at 10 µM; hit rate 0.9% among 98,000; AID 739;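 further: yeast cells grown in 1536-well plates; yeast grown about 18 h at 30C before absorbance read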
Starred values were filed as active, the others as inactive; / = not tested or not shown. Rows were chosen to be rich in hits. Some 32% of all compounds tested hit in one or more screens of this group. Unless noted, no stated cut-off is given here; in the data, active means inhibition above about 30%; inactive means the rest.

SMILES	PostGolgi ctrl	CYP2C9 inhib	CYP2C19 inh	CYP2C9 activ	CYP2C19 activ	PostGolgi yeast
Cc1ccc(N2C(=O)CC(Cn3nc(C)cc3C)C2=O)cc1 (stereo not given)	7	1	2	1	1	6
NC(=O)C(c1cccc(Cl)c1)c1ncc(C(F)(F)F)cc1Cl (stereo not given)	1	3	41	1	0.6	20
CC(=O)Nc1nc(COc2ccccc2)cs1	13	59*	89*	0.4	0.1	-1
O=C(CCNc1cccc(Cl)c1)c1ccco1	0	36	85*	0.6	0.2	6
CCOc1ccccc1N(CC(=O)NCc1ccc(OC)cc1)S(C)(=O)=O	2	62*	89*	0.4	0.1	0
Cn1nc(C(=O)NCc2cccnc2)c2ccccc2c1=O	14	60*	78*	0.4	0.2	-2
Cc1ccc(-c2nnc(N(C)C(=O)c3cccnc3)s2)cc1	7	86*	67*	0.1	0.3	-1
CC1(C)CC(O)C(C)(C)N1O (stereo not given)	-2	-10	24	1.1	0.8	-1
COCCNC(C)C(=O)Nc1ccc(Br)cc1 (stereo not given)	10	0	17	1	0.8	18
CC(CCc1ccccc1)NC(=O)c1cccs1 (stereo not given)	16	72*	57*	0.3	0.4	4
Cc1ccc(S(=O)(=O)N2CCCCC2)cc1C(=O)Nc1ccc2cn[nH]c2c1	1	64*	31	0.4	0.7	-3
COc1ccc(-c2cc(CNC(=O)CN(C)Cc3ccccc3)on2)cc1	10	-80	50	1.8	0.5	5
CCN(CC)S(=O)(=O)c1ccc(N(C)Cc2cccnc2)nc1	-3	68*	81*	0.3	0.2	-13
Cc1cc(OC(C)C)c2c(-c3ccccc3)cc(=O)oc2c1	16	80*	43	0.2	0.6	-4
Cc1cc(C)n2ncc(C(=O)NCc3ccccc3)c2n1	-6	-2	17	1	0.8	-5
CCn1c(=S)[nH]c2ccccc21	10	-55	16	1.5	0.8	-2
COC(=O)c1c(C)[nH]c(C)c1-c1ccccc1	6	27	60*	0.7	0.4	0
O=C(COC(=O)c1ccccc1[N+](=O)[O-])c1ccc(C2CCCCC2)cc1	34*	-58	17	1.6	0.8	-7
CNC(=O)C1C2C=CC3(O2)C1C(=O)N(C1CC1)C3C(=O)NCc1ccc(OC)cc1 (stereo not given)	23	-26	-16	1.3	1.2	4
O=C(c1cc2cc(Cl)ccc2oc1=O)N1CCCC1	2	/	/	/	/	1
CCOC(=O)c1c(N)n(CCOC(=O)c2cccs2)c2nc3ccccc3nc12	19	84*	85*	0.2	0.1	-3
Clc1cccc(Cl)c1Cn1cnc2c(N3CCCCCC3)ncnc21	34*	38	7	0.6	0.9	1
COc1ccccc1NC(=O)CSc1nnc(CC(=O)Nc2cccc(C(F)(F)F)c2)n1C	5	-49	51*	1.5	0.5	3
COc1ccc(/C=N\NC(=O)C2C(=O)NCC2c2ccccc2)cc1O (stereo not given)	9	-2	-4	1	1	3
COC(=O)c1cccc(NC(=O)Cn2cnc3ccccc3c2=O)c1	-7	98*	75*	0	0.3	-5
SMILES	PostGolgi ctrl	CYP2C9 inhib	CYP2C19 inh	CYP2C9 activ	CYP2C19 activ	PostGolgi yeast
O=C(COCC(=O)Nc1cccc(C(F)(F)F)c1)Nc1cccc(C(F)(F)F)c1	43*	17	84*	0.8	0.2	3
CCCCCn1c(CNC(C)=O)nc2ccccc21	1	45	5	0.6	0.9	4
O=C(Nc1ccc(F)cc1)N1CCN(C/C=C/c2ccccc2)CC1	13	51*	42	0.5	0.6	6
CCC(C)C(=O)Nc1nc(C)c(-c2csc(Nc3cc(Cl)ccc3OC)n2)s1 (stereo not given)	1	46	5	0.5	1	0
COc1cccc(NC(=O)CCCOc2cc(=O)n(C)c3ccccc23)c1	1	15	64*	0.8	0.4	6
Cc1ccc(OC(=O)CCC(=O)N2CCc3ccccc32)cc1	0	-18	-1	1.2	1	-5
O=C(Nc1ccc(Cl)cc1C(=O)NCC1CCCO1)c1ccco1 (stereo not given)	13	29	-6	0.7	1.1	-10
Cc1ccc(N(CCCCN2C(=O)c3ccccc3C2=O)C(=O)c2cccc([N+](=O)[O-])c2)cc1	15	61*	64*	0.4	0.4	4
Cc1ccc(N2CCCCn3c2nc2c3c(=O)n(CC(=O)O)c(=O)n2C)cc1	9	-13	-22	1.1	1.2	3
CCc1ccccc1NC(=O)NC1CCCCC1	5	3	19	1	0.8	1
COC(=O)c1ccc(Cl)c(NC(=O)CN2CCC(C)CC2)c1	6	12	41	0.9	0.6	-11
Cc1cc(C)cc(N(C(=O)CNC(=O)c2ccco2)C(C(=O)NC2CCCC2)c2cccnc2)c1 (stereo not given)	0	-3	-5	1	1.1	-8
CCOC(=O)Cc1csc(NC(=O)c2ccco2)n1	-2	36	46	0.6	0.5	-1
Cc1cccc(C(=O)N2CCN(C(=O)c3cccc(C)c3)C(C)C2)c1 (stereo not given)	-4	78*	89*	0.2	0.1	4
Cc1ccc(C)c(N(CC(=O)N(C)C)S(C)(=O)=O)c1	7	-16	-16	1.2	1.2	-4
O=C(C1CC1)N1CCc2cc(S(=O)(=O)NCC3COc4ccccc4O3)ccc21 (stereo not given)	22	52*	72*	0.5	0.3	1
CN(C)c1nc(OCCOC(=O)c2ccccc2)nc(N(C)C)n1	3	70*	99*	0.3	0	-7
O=C(Nc1ccccc1C(=O)O)c1cccc(NC(=O)c2ccc(Br)o2)c1	-6	91*	2	0.1	1	-4
C[C@H](N)c1nnc(SCC(=O)c2ccc(Cl)cc2)o1	3	7	35	0.9	0.7	5
Cc1c(C(=O)NCc2ccccc2)oc2ccc(S(=O)(=O)N3CCC4(CC3)OCCO4)cc12	-2	55*	30	0.5	0.7	0
O=C(/C=C/c1ccc2c(c1)OCO2)NCCSCc1cccc(Cl)c1	9	43	25	0.6	0.7	-2
COc1cccc(/C=N\NC(=O)c2cc(OCC(F)(F)F)ccc2OCC(F)(F)F)c1	1	20	12	0.8	0.9	1
CC(CCc1ccccc1)NC(=O)C1CCN(S(=O)(=O)c2cnc[nH]2)CC1 (stereo not given)	15	93*	75*	0.1	0.3	-1
CCCCC1CC(/C(C)=N/NC(N)=O)OC1=O (stereo not given)	-2	1	-2	1	1	2
